# Whole data set: some 81,000 sequences, median “one-hybrid fitness for binding NBS DNA” near -0.1, cut for the highest 2% near 0.36. Shown is part of a subset that was picked to be rich in the highest values.
# B1: Caulobacter ParB omega fusion; a variant is named by its letters at X, in order, B8GW30 (parent)
# chain: MESVVVGEPGMSEGRRGLGRGLSALLGEVDAAPAQAPGEQLGGSREAPIEILQRNPDQPRRTFREEDLEDLSNSIREKGVLQPILVRPSPDTAGEYQIVAGERAWRAAQRAGLKTVPIMVRELDDLAVLEIGIIENVQRADLNVLEEALSYKVLMEKFERTQENIAQTIGKSXSHVANXMRLLXLPDEVQSYLVSGELTAXHARAIAAAADPVALAKQIIEGGLSVRETEALARKAPNLSAGKSKGGRPPRVKDTDTQALESDLSSVLGLDVSIDHRGSTGTLTITYATLEQLDDLCNRLTRGI
# Variants of: B1
# Assay: one-hybrid fitness for binding NBS DNA (the Noc-binding site; scaled: cognate 1, non-cognate 0); higher = stronger binding
# Conditions: with NBS DNA site
# How it was run: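 Caulobacter ParB libraries with four specificity codons randomised were screened by bacterial one-hybrid selection in the E. coli USO strain, using a HIS3 reporter whose site lies 19 bp from the promoter. Selection ran for 48 hours at 37°C on M9 lacking histidine, with 0.1 mM IPTG and 5 mM 3-AT. Plasmids were Illumina-sequenced before and after selection, three replicate libraries were pooled, and variants with under 10 reads were dropped. Fitness is the log change in each variant's read ratio to wild type, rescaled against the cognate and non-cognate sites.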
row,Variant,one-hybrid fitness for binding NBS DNA
1,VSMY,≤ 0.2
2,WPTG,≤ 0.2
3,TWNS,≤ 0.2
4,VPYS,≤ 0.2
5,QQFW,≤ 0.2
6,QQDW,≤ 0.2
7,QQRW,0.373
8,QQVW,≤ 0.2
9,QQKW,0.382
10,QQYW,≤ 0.2
11,PDLF,≤ 0.2
12,GASG,≤ 0.2
13,IEFV,≤ 0.2
14,HVSS,≤ 0.2
15,QPRQ,≤ 0.2
16,QTYQ,≤ 0.2
17,QCRQ,0.527
18,QTCQ,≤ 0.2
19,QSRQ,0.413
20,QSYQ,≤ 0.2
21,QHRQ,0.33
22,QRRQ,0.496
23,QTRQ,0.581
24,QSDQ,≤ 0.2
25,QRIQ,≤ 0.2

row,Variant,one-hybrid fitness for binding NBS DNA
1,QRYQ,0.35
2,AGTH,≤ 0.2
3,MNRA,≤ 0.2
4,FAPL,≤ 0.2
5,KVYR,≤ 0.2
6,IVTS,≤ 0.2
7,MDCS,≤ 0.2
8,CHRG,≤ 0.2
9,PCMS,≤ 0.2
10,KLNI,≤ 0.2
11,PANI,≤ 0.2
12,HTQS,≤ 0.2
13,DLLT,≤ 0.2
14,QKNQ,0.245
15,QMLQ,≤ 0.2
16,QMRQ,0.437
17,QKSQ,≤ 0.2
18,QMSQ,0.242
19,QKRQ,0.415
20,WNMG,≤ 0.2
21,PCVV,≤ 0.2
22,QGRA,≤ 0.2
23,TPPQ,≤ 0.2
24,QTAT,0.595
25,QTFM,≤ 0.2

row,Variant,one-hybrid fitness for binding NBS DNA
1,QTFC,≤ 0.2
2,QTFT,0.515
3,QTAG,≤ 0.2
4,QTAF,≤ 0.2
5,MPRS,≤ 0.2
6,QVPV,≤ 0.2
7,YMPV,≤ 0.2
8,QRQA,0.611
9,QSQA,0.248
10,QPQA,≤ 0.2
11,QCQA,0.372
12,QAQA,0.252
13,QHQA,0.315
14,RSSR,0.437
15,RPSR,≤ 0.2
16,RFSR,0.248
17,RSSH,≤ 0.2
18,RCSR,0.527
19,RSSN,≤ 0.2
20,CVPS,≤ 0.2
21,VSVV,≤ 0.2
22,PVFF,≤ 0.2
23,GQRG,≤ 0.2
24,KRRA,0.524
25,KCNA,≤ 0.2

row,Variant,one-hybrid fitness for binding NBS DNA
1,KRYA,0.313
2,KRFA,0.277
3,KRKA,0.552
4,KRNA,0.384
5,KCKA,≤ 0.2
6,KRVA,≤ 0.2
7,KRDA,≤ 0.2
8,QDQP,≤ 0.2
9,VKIM,≤ 0.2
10,TAPS,≤ 0.2
11,DPGG,≤ 0.2
12,TPCF,≤ 0.2
13,YQMR,≤ 0.2
14,QPRH,≤ 0.2
15,QCRH,0.693
16,QCYH,0.257
17,QSRP,0.242
18,QSYH,≤ 0.2
19,QSRH,0.535
20,HHWC,≤ 0.2
21,RFYR,≤ 0.2
22,RCYR,0.518
23,RPRR,≤ 0.2
24,RCRR,0.77
25,RDRR,≤ 0.2

row,Variant,one-hybrid fitness for binding NBS DNA
1,RSPR,≤ 0.2
2,RFDR,≤ 0.2
3,RFRR,0.486
4,RSYR,0.381
5,RCDR,0.255
6,RSIR,0.207
7,RPYR,≤ 0.2
8,RPCV,≤ 0.2
9,MHMS,≤ 0.2
10,FEYF,≤ 0.2
11,SDMT,≤ 0.2
12,MIYS,≤ 0.2
13,TKTV,≤ 0.2
14,PMHR,≤ 0.2
15,LLCI,≤ 0.2
16,RSRP,≤ 0.2
17,RSRR,0.664
18,QQPL,≤ 0.2
19,PLCI,≤ 0.2
20,GLAR,≤ 0.2
21,HQST,≤ 0.2
22,TWRR,≤ 0.2
23,QYNP,≤ 0.2
24,QYYR,0.466
25,QYNT,0.488

row,Variant,one-hybrid fitness for binding NBS DNA
1,QYGT,0.421
2,QYPR,0.27
3,QYLS,0.256
4,QYGK,≤ 0.2
5,QYLP,≤ 0.2
6,QYLR,0.436
7,QYIR,0.346
8,QYGC,≤ 0.2
9,QYDT,0.272
10,NGTR,≤ 0.2
11,DDKT,≤ 0.2
12,MCAC,≤ 0.2
13,HSLM,≤ 0.2
14,FAHM,≤ 0.2
15,KQAV,≤ 0.2
16,DLQG,≤ 0.2
17,QYCS,0.301
18,QYRF,0.248
19,QYCR,0.462
20,QYGM,≤ 0.2
21,QYGG,≤ 0.2

# From a collection of fitness landscapes (doi:10.1016/j.celrep.2020.107928)
